Assay outcomes deposited in PubChem BioAssay by National Center for Advancing Translational Sciences (NCATS).
TRHR ag: TRH receptor (human) agonism; AID 493084; 360,000 tested, 0.18% active; TRHR cells, calcium flux fluo-8, FDSS agonist mode; activation, % at 2 µM; P34981
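Fluo-8-loaded TRHR cells; 10 s baseline, compound added, kinetic Ca2+ fluorescence read 1/s, agonist mode.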
D1 potentiator: enhances dopamine response at the human D1 receptor | HEK293 TREx D1 cells, calcium flux, dopamine EC20 potentiation | potentiation, % at 10 µM | 360,000 tested, 0.036% active | AID 504651 | P21728; in the data active = potentiation above about 30%
Target sequence (P21728 whole entry, looked up): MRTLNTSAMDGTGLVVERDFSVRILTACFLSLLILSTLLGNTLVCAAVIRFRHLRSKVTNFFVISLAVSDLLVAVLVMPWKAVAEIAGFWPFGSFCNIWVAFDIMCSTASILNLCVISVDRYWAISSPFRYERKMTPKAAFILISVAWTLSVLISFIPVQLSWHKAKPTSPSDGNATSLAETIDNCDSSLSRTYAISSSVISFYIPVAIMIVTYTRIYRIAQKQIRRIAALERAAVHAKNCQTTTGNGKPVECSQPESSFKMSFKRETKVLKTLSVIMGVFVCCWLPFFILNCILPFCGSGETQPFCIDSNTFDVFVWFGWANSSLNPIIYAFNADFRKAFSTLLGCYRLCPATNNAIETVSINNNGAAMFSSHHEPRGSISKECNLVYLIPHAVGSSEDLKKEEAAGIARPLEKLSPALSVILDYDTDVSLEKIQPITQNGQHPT
D1 ag: activates the human D1 dopamine receptor. P21728. HEK293 T-REx D1 cells, calcium flux, agonist mode. activation, % at 2 µM. 360,000 tested, 1% active. AID 504660
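Inducible HEK293 T-REx D1 cells, force-coupled to calcium signalling, were plated at 4000 cells/well with tetracycline and held overnight at 30 C. After no-wash calcium dye loading, compound-evoked calcium rise over 180 s flagged agonists.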
D1 antag: blocks dopamine activation of the human D1 receptor; P21728; HEK293 TREx D1 cells, calcium flux, dopamine EC80; active compounds read low; activity change, negative = inhibition, % at 10 µM; 360,000 tested, 3.2% active; AID 504652; in the data active = activity change below about -30%
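Allosteric or orthosteric antagonism assessed as attenuation of the calcium response to EC80 dopamine, added 180 s after compound, in induced HEK293 Trex D1 cells loaded with no-wash calcium dye.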
TRHR enhancer: allosterically enhances the human TRH receptor; P34981; TRHR cells, fluo-8 calcium fluorescence, EC20 TRH enhancement; 360,000 tested, 0.66% active; enhancement, % at 2 µM; in the data active = enhancement above about 30%
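TRHR-expressing cells loaded with fluo-8 calcium dye were read kinetically (ex 480/em 530) during compound addition, then stimulated with an EC20 of TRH (10 nM final). Enhancement of the Gq-mediated intracellular calcium response was scored.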
Of the large screens only hits and unclear results are named; the others gave an inactive call. Hits are enriched below; roughly 4.7% of the tested compounds scored in any of these assays. Cut-off read from the data, not from the text of the source, unless noted: active = activation above about 30%; inactive = the rest.

Cc1ccc(NC(=O)COc2cccc(-n3cnnn3)c2)cc1[N+](=O)[O-]	D1 antag -45
O=C(NCCCN1CCN(c2ccccc2)CC1)c1nnc(Cc2ccc(F)cc2)o1	none
COc1cccc(OC)c1C(=O)Nc1cccc(-n2cnnn2)c1	D1 antag -35.0
CCN(CC)S(=O)(=O)c1cccc(-c2nnc(SCCCC(=O)c3ccc(F)cc3)o2)c1	D1 ag 34
COc1ccc(NC(=O)c2cc(=O)c3ccccc3o2)cn1	none
COCc1[nH]nc2c1C(c1c(F)cccc1Cl)C(C#N)=C(N)O2 (stereo not drawn)	none
COc1ccc(-n2c(=O)c(CCC(=O)N3CCN(c4ccccc4O)CC3)nc3ccccc32)cc1	none
COc1cc(OC)c(NC(=O)c2ccc3nc(C(C)C)oc3c2)cc1Cl	none
O=C(CNC(=O)c1ccc(Cl)cc1Cl)OCc1ccccc1	D1 antag -31.9
CC1CCN(S(=O)(=O)c2cnc(Cl)c(Br)c2)CC1	D1 ag 56
Cc1cccn2c(=O)c3cc(C#N)c(=O)n(-c4nnc(SCc5ccccc5F)s4)c3nc12	none
O=C(NCC(c1cccnc1)N1CCc2ccccc2C1)C(=O)Nc1ccccc1 (stereo not drawn)	none
Cc1cc(C)c2nc(/N=C(\N)NC(=O)c3ccccc3)nc(C)c2c1	none
Cc1nc2ccccc2cc1OCc1ccccc1	D1 antag -59
CC(=O)c1ccc(NC(=O)c2cn(C)c(=O)c3ccccc23)cc1	none
Cc1cc2ccccc2n1-c1ccc(C(=O)N2CCC(C(=O)NCc3ccccc3Cl)CC2)s1	none
COc1ccc(NC(=O)/C(C#N)=C/c2c(C)nn(-c3ccc(F)cc3)c2Cl)cc1Cl	none
COc1cccc(OC)c1C(=O)Nc1ccccc1C(=O)N1CCCC1	none
CCOc1ccc(N2C(=O)C3C(c4ccccc4)=NN(c4ccccc4)C3C2=O)cc1 (stereo not drawn)	none
CCNC(=O)/C(=C\c1ccc2c(c1)OCO2)NC(=O)c1ccc(Br)cc1	none
COc1cc(OC)c(NC(=O)NC(C)c2c(-n3cccc3)sc(C)c2C)cc1Cl (stereo not drawn)	none
COc1ccc(-c2noc(CN(C)C3CCOCC3)n2)cc1	TRHR enhancer 32
O=C(c1cc(C2CC2)nn1-c1ccccc1)N1CCN(c2ccc(O)cc2)CC1	TRHR enhancer 30
COc1ccc(OC)c(/C=C2/Sc3ccccc3C2=O)c1	TRHR ag 65.8, D1 ag 311.9
CN1CCN(C(=O)CCCN2C(=O)/C(=C/c3ccc(Cl)cc3)SC2=S)CC1	D1 antag -61
O=C(NCCCO)C(=O)NCC(c1ccc2c(c1)OCO2)N1CCOCC1 (stereo not drawn)	none
Cc1cccc(CCNC(=O)CN(c2ccc(C(C)C)cc2)S(=O)(=O)c2c(C)nn(C)c2C)c1	none
Cc1ccccc1CNCc1c(C(=O)O)c(C)n(Cc2ccc(F)cc2Cl)c1C	none
COC(=O)c1sc(-c2ccccc2)cc1NC(=O)Nc1ccc(F)cc1	none
Cc1cc2c(=O)[nH]c(Cc3ccccc3)nc2s1	D1 antag -41
O=C(COC(=O)c1cccc(O)c1)NC(=O)Cc1ccccc1	D1 ag 32.6
CSc1ccc(CNc2nc3ccccc3n3cnnc23)cc1	none
O=C(CN1CCCCC1)Nc1nc(-c2ccc(Cl)cc2)cs1	D1 antag -53
COc1ccc(/C=N/NC(=O)c2cccc(NC(C)=O)c2)c(OC)c1	none
CC(=O)Nc1ccc(NC(=O)C(C)OC(=O)c2c(C)nn(-c3ccccc3)c2Cl)cc1 (stereo not drawn)	none (no result: D1 potentiator)
COc1cccc(C(=O)N2c3cc(C)ccc3C(C)(c3ccccc3)CC2(C)C)c1 (stereo not drawn)	none
COc1ccc(NC(=O)CN2CCN(c3ccccc3F)CC2)c(OC)c1	none
COC(=O)CN1C(=O)CSc2ccc(S(=O)(=O)Nc3cccc(Cl)c3C)cc21	none
CCn1cc(C(=O)OCC(=O)c2cc(C)n(-c3ccc(OC(F)F)cc3)c2C)c(=O)c2ccc(C)nc21	D1 antag -32
CCOC(=O)CSc1nc2ccccc2c(=O)n1CCc1ccc(OC)c(OC)c1	none
O=C(Nc1ccc(F)cc1)NC1CCCCCCC1	D1 antag -35
O=C(Nc1ccc(C(=O)N2CCN(c3cccc(Cl)c3)CC2)cc1)c1nsc2ccccc12	none
Cc1ccc(-c2nc(N3CCCC(C)C3)c3ccccc3n2)cc1 (stereo not drawn)	none
O=C(Nc1ccc(NC(=O)c2ccco2)cc1)c1ccco1	TRHR enhancer 31
O=C(c1ccc(Cl)cc1)[C@@H]1[C@@H]2C(=O)N(c3ccc(Cl)cc3)C(=O)[C@@H]2C2c3ccccc3C=NN21 (stereo partly drawn)	D1 antag -35
O=C(NCCc1ccccc1)C(=O)NCC(c1cccnc1)N1CCN(c2ccc(F)cc2)CC1 (stereo not drawn)	D1 ag 32.8
O=[N+]([O-])c1ccc(N/N=C/c2ccc[nH]2)cc1	D1 ag 79, D1 antag -44
Cc1ccc([N+](=O)[O-])cc1Nc1nc(N2CCCC2)nc(N2CCCC2)n1	none
COc1cccc(-c2ccc3ncnc(NCc4cccnc4)c3c2)c1	none
Cc1cccc(CSCc2ccc(C(=O)NC3CCCC3)o2)c1	D1 antag -45.6
Cc1ccc(C(=O)OCc2cc3ccccc3[nH]c2=O)cc1	TRHR enhancer 38
CCN(CC)c1ccc(/C=C(\C#N)c2nc(-c3cccs3)c(NC(C)=O)s2)cc1	TRHR ag 64, D1 ag 214
COc1ccc(C2C=C(c3ccc(F)cc3)Nc3nc(-c4ccc(Cl)cc4)nn32)cc1 (stereo not drawn)	D1 ag 38
CCSc1nnc2n(N)c(=O)c3ccccc3n12	D1 antag -85.4
Cc1ccc(-c2c(C(=O)N/N=C/c3ccc(OC(C)C)cc3)nnn2-c2nonc2N)cc1	D1 ag 55, TRHR enhancer 33
O=C(N/N=C/c1ccco1)c1cc(-c2ccc(Br)s2)[nH]n1	none
CC1CCCCN1C(=O)C1CCN(c2nc(-c3ccccc3)nc3c2CCC3)CC1 (stereo not drawn)	TRHR enhancer 39
Cc1ccc(Oc2nnc(-c3cccs3)c3ccccc23)cc1C	D1 antag -31.6
CCN(CC)c1ccc(C(=O)O)cc1	none
Cc1cc(Br)cc(C)c1OCC(=O)NNC(=O)c1cccs1	D1 antag -37
Cc1oc(-c2ccc(Cl)cc2)nc1Cn1c(=O)cc(C)c2c(C)nn(-c3cccc(F)c3)c21	none
Cn1c(=O)c2c(ncn2CC(COCc2ccccc2)OCc2ccccc2)n(C)c1=O (stereo not drawn)	D1 antag -55.2
O=C(c1cc2c(=O)oc3ccccc3c2s1)N1CCN(c2cccc(Cl)c2)CC1	none
CCOC(=O)C(C(=O)OCC)c1cc(Br)c2noc3c2c1C(=O)c1ccccc1-3	none
